Test results reported in PubChem BioAssay AID1030 (National Center for Advancing Translational Sciences (NCATS), 2008).
Where “and” joins values, the source holds several entries; their conditions need not be identical. Identical values can stand only once. Hit rate of the full screen: of about 220,000 compounds, about 16,000 (7.3%) were called active. Not shown: some 25% with an inconclusive outcome. For the sample, actives were picked, then their nearest neighbours and some compounds at random. Values without a mark were called inactive. Calls come from the whole dose curve; as a rule, active = well fitted inhibition curve with a large enough effect (not every such curve was filed as active); inconclusive = small, poorly fitted or top-dose-only effect, or another doubt; inactive = no such curve, though single readings can be large or run the other way.

biological target: Aldehyde dehydrogenase 1A1 (Homo sapiens) (UniProt P00352); experiment: qHTS Assay for Inhibitors of Aldehyde Dehydrogenase 1 (ALDH1A1); conditions: Purified ALDH1A1, NADH fluorescence, propionaldehyde substrate; series mostly up to 75.3 µM; activity, negative = inhibition: at the top concentration;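 for activity, negative = inhibition: plate controls were no enzyme wells and a reference inhibitor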
Sequence (P00352 whole entry, looked up): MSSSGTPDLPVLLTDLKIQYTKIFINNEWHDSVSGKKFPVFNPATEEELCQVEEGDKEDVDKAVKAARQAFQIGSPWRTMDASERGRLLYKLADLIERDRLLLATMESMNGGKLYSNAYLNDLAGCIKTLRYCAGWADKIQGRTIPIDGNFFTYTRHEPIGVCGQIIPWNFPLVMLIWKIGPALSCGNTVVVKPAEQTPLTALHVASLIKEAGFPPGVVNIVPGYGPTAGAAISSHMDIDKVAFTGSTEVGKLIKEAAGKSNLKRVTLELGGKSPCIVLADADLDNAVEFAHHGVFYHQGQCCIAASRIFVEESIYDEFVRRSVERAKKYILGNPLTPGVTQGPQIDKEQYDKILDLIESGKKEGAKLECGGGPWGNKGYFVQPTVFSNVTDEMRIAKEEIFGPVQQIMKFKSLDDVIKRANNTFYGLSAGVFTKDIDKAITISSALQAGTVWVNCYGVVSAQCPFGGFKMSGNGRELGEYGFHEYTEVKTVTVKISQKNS
Potency is the fitted concentration of half-maximal effect.

SMILES | activity, negative = inhibition | Potency
COc1ccccc1CC(=O)Nc1ccc([N+](=O)[O-])cc1OC | -4.92% | 
Cn1cnnc1SCC(=O)Nc1ccc(N2CCOCC2)cc1 | -10.1% | 
Cc1[nH]n(C)c(=O)c1C(=O)c1c(-c2c(Cl)cccc2Cl)noc1C |  | 8.91 µM (active)
Nc1ccc(C(=O)OCC(=O)NC2CCCc3ccccc32)cc1[N+](=O)[O-] (stereo not given) | 3.62% | 
COc1ccc(-n2nnnc2SCC(=O)Nc2ccccc2)cc1 | 3.98% | 
CCCCCn1c(SCCC(C)C)nc2c1c(=O)[nH]c(=O)n2C |  | 22.4 µM (active)
O=C(Nc1cccnc1)c1ccc(Cl)cc1[N+](=O)[O-] | 3.9% | 
Nc1ccc(Cl)c(S(=O)(=O)Nc2ccccc2Cl)c1 | 12.1% | 
O=C(CN1C(=O)NC2(CCCC2)C1=O)NCC1CCCO1 (stereo not given) | 2.37% | 
CCOc1cccc(C(=O)Nc2cccnc2)c1 | 13.5% | 
COc1ccc(-n2cnnc2SCC(=O)Nc2cccc([N+](=O)[O-])c2)cc1 | 5.76% | 
CCOC(=O)c1cnc(SCc2nc(N)nc(Nc3ccc(OC)cc3)n2)nc1N | 8.96% | 
COc1cc(CNC2CCCCC2)c(Br)cc1OC1CCCC1 | -3.19% | 
O=C(CN1C(=O)/C(=C\c2ccccc2F)SC1=S)Nc1nc2ccccc2s1 | -12.3% | 
CCOC(=O)c1ccc(NC(=O)CSc2ncccn2)cc1 | -10.2% | 
COc1cc(OC)c(-n2c(C)cc(C=O)c2C)cc1Cl |  | 7.08 µM (active)
N#CC1=C(N)Oc2n[nH]c(CSc3ccccc3)c2C12C(=O)Nc1ccccc12 (stereo not given) |  | 10 µM (active)
C/C=C/c1ccc(OCCOc2ccc(C=O)cc2OC)c(OC)c1 | 1.06% | 
COc1ccc(OC)c(N=Cc2c(O)[nH]c3ccccc23)c1 | -3.97% | 
CCOC(=O)N1CCC(=NNC(N)=O)CC1 | -13.5% | 
Cc1ccc(CN2CCN(Cc3ccc4ncccc4c3)CC2CCO)cc1 (stereo not given) | 10.3% | 
COc1cc(NC(=O)c2cc([N+](=O)[O-])ccc2Br)ccc1NC(=O)c1ccco1 | -7.19% | 

SMILES | activity, negative = inhibition | Potency
COc1ccccc1N1CCN(C(=O)CSc2nnc(-c3ccoc3C)o2)CC1 |  | 1.58 µM (active)
COc1ccc(-n2c(O)c(C=NCC(c3ccco3)N3CCCC3)c3ccccc3c2=O)cc1OC (stereo not given) | -15% | 
Cc1ccc(C)n1NC(=O)c1ccc([N+](=O)[O-])cc1 | -2.92% | 
CC1CCCN(C(=O)c2ccc3c(c2)C(=O)N(CCC2=CCCCC2)C3=O)C1 (stereo not given) |  | 0.501 µM (active)
O=C(N/N=C/c1sc(N2CCCCC2)nc1-c1cccs1)c1cccnc1 |  | 31.6 µM (active)
Cc1cccc(C(=O)Nc2ccccc2N2CCN(c3ccc(F)cc3)CC2)c1 | -8.56% | 
CCC(C)[C@@H](C(=O)N1CCNCC1)n1cc(CCCCN)nn1 (stereo not given in full) | 2.27% | 
Cc1cccc(N2CCN(C(=O)c3ccccc3NC(=O)C3CCCCC3C(=O)O)CC2)c1 (stereo not given) | -1.92% | 
Cc1ccc(S(=O)(=O)N2CCC(C(=O)N[C@@H](C)C(=O)NCCc3ccccc3)CC2)cc1 | -10.6% | 
O=C(NCCOc1ccccc1F)Nc1ccc(Br)cc1 | 8.09% | 
CCC1(C)Cc2c(sc3nc(SC)[nH]c(=O)c23)CO1 (stereo not given) | 0.569% | 
COCCNc1cc(NCCOC)c([N+](=O)[O-])cc1[N+](=O)[O-] | 5.02% | 
COc1ccc2nc(NC(=O)[C@@H]3CCCN3C(=O)c3cccs3)sc2c1 | 15.3% | 
COc1ccc(-c2ccc(OC(=O)NC3CCS(=O)(=O)C3)cc2)cc1 (stereo not given) | 8.45% | 
COc1ccc(-c2nc3c(c4c2C[C@H](c2ccccc2)OC4)CN(C(=O)C2CC2)CC3)c(C)c1 |  | 0.398 µM (active)
O=C(CCN1CCN(c2ccccc2)CC1)NNC(=S)Nc1ccccc1 | -6.58% | 
O=C(NC(=S)Nc1ccc(NC(=O)c2cccs2)cc1)c1ccc([N+](=O)[O-])cc1 | -13.7% | 
O=C(O)C1C2C=CC(C2)C1C(=O)N1CCN(CCO)CC1 (stereo not given) | 6.75% | 
Cc1nn(C)c(C)c1CN(C(=O)CCc1nnc(Cc2c[nH]c3ccccc23)o1)C(C)C | 17% | 
Cc1cccc(-n2c(=O)c3c(C)c(C)sc3n(CC(N)=O)c2=O)c1 | 2.1% | 
CCc1nnc(NC(=O)CCN(c2ccc(C)cc2)S(=O)(=O)c2ccccc2)s1 | -0.208% | 
COc1ccccc1CNC(=O)c1cc(=O)c2ccccc2o1 | -6.97% | 

SMILES | activity, negative = inhibition | Potency
COc1ccc(OCC(=O)NCCc2ccc(S(N)(=O)=O)cc2)cc1 | 38.9% | 
CCC(C)NC(=O)/C=C/c1ccc(S(=O)(=O)NCc2ccco2)cc1 (stereo not given) |  | 17.8 µM (active)
O=C(COC(=O)CCCNC(=O)c1ccc(Cl)cc1)Nc1cc(Cl)ccc1Cl | 11.4% | 
Cc1cc(C(=O)OC(C)C(=O)Nc2cccc(S(=O)(=O)N3CCOCC3)c2)c(C)o1 (stereo not given) | -9.99% | 
O=C(CSc1nc2[nH]ncc2c(=O)n1-c1ccccc1)N1CCCc2ccccc21 | -9.05% | 
CCOc1ccc(NC(=O)c2cc(C)nc3ccccc23)cc1 | 0.296% | 
COc1ccc(/C=C/NC(=O)Cc2ccc(OC)c(OC)c2)cc1 | 8.87% [at 13.5 µM] and 1.01% [at 13.5 µM] | 
Cc1ccc(S(=O)(=O)Nc2nc(N)n(-c3ccccc3)n2)cc1 | -1.7% | 
CCOC(=O)C1CCN(C(=O)Nc2ccc(Cl)cc2)CC1 | 8.47% | 
N#Cc1ccc(COC(=O)Cn2nnc(-c3ccccc3)n2)cc1 | -12.2% | 
CC(O)[C@@H](N)C(=O)O (stereo not given in full) | 16.9% | 
CC(C)Nc1ncnc2c1nnn2Cc1ccccc1 |  | 12.6 µM (active)
Cn1cc(CCC(=O)NCc2ccc3c(c2)OCO3)c2ccccc21 | -4.4% | 
COCCn1nnnc1C(c1cc2ccc(OC)cc2[nH]c1=O)N1CCc2ccccc2C1 (stereo not given) |  | 25.1 µM (active)
O=C(c1cccc(F)c1)N1CCN(c2ccc([N+](=O)[O-])c(N3CCCCC3)c2)CC1 |  | 8.91 µM (active)
Cc1ccc(C(=O)NCC(=O)O)cc1S(=O)(=O)N1CCCCC1 | 2.98% | 
COc1ccc(/C=C/NC(=O)c2ccc(OC)cc2)cc1 |  | 2.82 µM (active)
O=C(NCc1ccccc1)C1=C[C@@H](c2ccc(C(F)(F)F)cc2)C[C@@H](OCc2ccc(CO)cc2)O1 | -6.56% | 
O=C(c1cccnc1)N(c1cc2sc(=O)oc2c2ccccc12)S(=O)(=O)c1ccccc1 |  | 10 µM (active)
COc1ccc(/C=C(\C#N)C(=O)NCCCn2ccnc2)cc1 | -1.14% | 
O=C(NCCCN1CCOCC1)c1ccc([N+](=O)[O-])cc1[N+](=O)[O-] | 2.46% | 
Cc1cccc(NC(=S)NC23CN4CN(CN(C4)C2)C3)c1 | 4.51% | 

SMILES | activity, negative = inhibition | Potency
CC(C)(O)C#Cc1ncc(C(F)(F)F)cc1Cl | 8.76% | 
COc1cccc(OCC(O)CN2CCN(CCO)CC2)c1 (stereo not given) | -0.354% | 
C=CCC(C(=O)c1ccccc1)[N+](C)(C)CC=C (stereo not given) | 5.4% | 
COc1ccc(C(=O)N/N=c2\oc3ccccc3cc2C(N)=O)cc1 | -1.79% | 
CC1(C)O[C@@H]2C[C@@H]3[C@H]4C[C@@H](F)C5=CC(=O)C=C[C@]5(C)[C@@]4(F)[C@@H](O)C[C@]3(C)[C@]2(C(=O)CO)O1 |  | inactive
COC(=O)/C=C\C(=O)Nc1cccc([N+](=O)[O-])c1 |  | 0.178 µM (active)
Cc1cc(-c2ccc(/C=N/n3cnnc3)o2)c([N+](=O)[O-])cc1C |  | 10 µM (active)
O=c1[nH]c(CN2CCOCC2)nc2scc(-c3ccccc3)c12 | -2.99% | 
O=C(Nc1ccc(F)c([N+](=O)[O-])c1)C1CC(=O)N(Cc2ccccc2)C1 (stereo not given) | 13.4% | 
O=C(N/N=C/C=C/c1ccco1)c1cccs1 |  | 2 µM (active)
COc1ccc(/C=N/NC(=O)c2ccc(Cl)cc2)cc1COC(C)=O | 7.34% | 
CC(C)N1CCC(N2CCN(Cc3cccnc3)CC2CCO)CC1 (stereo not given) | 1.27% | 
Cc1ccc(-n2nc(C)c(/C=N/NC(=O)c3cccs3)c2Cl)cc1 | 2.29% | 
COCC(=O)Nc1ccc(Br)cc1 | 5.23% | 
CC(=O)c1ccc(NC(=O)C(C)NCc2ccc(Cl)cc2)cc1 (stereo not given) | 1.47% | 
CN(C)NC(=O)c1csnc1-c1c(Cl)cccc1Cl | 7.95% | 
COc1cccc(C(=O)N2CCCC(CCC(=O)NCc3ccc(F)c(F)c3)C2)c1 (stereo not given) | -7.32% | 
O=C(Nc1ccc(N2CCN(C(=O)c3cccs3)CC2)cc1)c1cccnc1Cl | 0.829% | 
N/C(=N\OC(=O)Cc1ccccc1[N+](=O)[O-])c1ccc(Br)cc1 | -19.8% | 
CCCCOc1ccc(C(=O)NN2CCN(C)CC2)cc1 | -0.966% | 
O=C1CC(c2ccccc2)C(=O)N1c1cccc(O)c1 (stereo not given) | 4.81% | 
CN(c1ccccc1)S(=O)(=O)c1ccc(Cl)c(C(=O)OCC(N)=O)c1 | -15.1% | 

SMILES | activity, negative = inhibition | Potency
CCOC(=O)c1cc(-c2ccc(F)cc2)n(CC(=O)NCc2ccccn2)c1C | 5.04% | 
Cc1c(NC(=O)Nc2ccccc2)cccc1[N+](=O)[O-] | -4.7% | 
CCOC(=O)COc1ccc([N+](=O)[O-])cc1 | -7.41% | 
O=C(CNS(=O)(=O)c1ccccc1)NCC(=O)OCc1ccccc1F | -0.533% | 
O=C(Nc1cccc(C(F)(F)F)c1)c1ccc(N2CCNCC2)c([N+](=O)[O-])c1 | -4.94% | 
NC(=O)c1ccc(NC(=O)COC(=O)C(Cc2ccccc2)NC(=O)c2ccccc2)cc1 (stereo not given) |  | 0.891 µM (active)
Cn1c(CCC(=O)Nc2ccccc2F)nnc1SCC(=O)Nc1ccccc1Cl | 3.73% | 
CCN(CC(=O)NCCc1ccccc1)S(=O)(=O)c1ccccc1 |  | 35.5 µM (active)
CCc1ccc(NC(=O)c2ccc(Cn3cc([N+](=O)[O-])cn3)cc2)cc1 | 13.5% | 
O=C(NCc1ccc2c(c1)OCO2)c1sccc1Br | -7.89% | 
O=C(NNC(=S)NCCCN1CCOCC1)c1ccncc1 | -4.66% | 
C=CCn1c(=O)c2ccccc2n2c(SCC(=O)N3CCCc4ccccc43)nnc12 |  | 4.47 µM (active)
O=C(COC(=O)c1ccc(F)cc1)Nc1nc2ccc([N+](=O)[O-])cc2s1 | 8.53% | 
C=CCO/N=C/C1=C(O)C(C(=O)OC)C(C)(C)CC1=O (stereo not given) | 1.49% | 
CCOc1ccc(C2C(C(=O)O)c3ccccc3C(=O)N2CCN2CCOCC2)cc1 (stereo not given) | 4.96% | 
Cc1ccc(OC(=O)CCC(=O)Nc2ccc(Br)cc2)cc1 | 11.2% | 
CN(C)c1ccc(-n2cccc2/C=C2/SC(=Nc3ccc(F)cc3)NC2=O)cc1 | -0.0028% | 
Nc1c(NCCc2ccccc2)c2ccccc2oc1=O | -7.28% | 
O=C(Cc1ccccc1)NNC1CC(=O)N(c2ccc(Br)cc2)C1=O (stereo not given) | 3.95% | 
Fc1cc(Br)ccc1NC(=S)Nc1cccnc1 | 4.56% | 
COc1ccc(-c2nc3c(c4c2C[C@H](c2ccccc2)OC4)CN(S(=O)(=O)c2c(C)noc2C)CC3)c(C)c1 |  | 0.447 µM (active)
O=[n+]1c2c(n([O-])c3cc(Br)ccc31)CCC2 |  | 31.6 µM (active)
